According to the supplement of paper PMC6555819:

Tested on: THRa homodimer (NR concentration 90 nM)
Assay: PBM binding z-score (relative to random genomic background probes); higher = stronger binding; sequences stand for … in GC…GCGATTGACAGCGTAGAATGAAGG
Procedure, shortened: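 The probes on custom Agilent 4×180K protein-binding microarrays were double-stranded, with 34-nt variable regions bearing direct-repeat seeds, single-nucleotide variants, half-site ablations and random human genomic background sequences. Incubation lasted 1 h with ligand-free nuclear receptor dimers in PBS pH 7.4, 2% milk, 0.02% Triton X-100, 1 mM DTT, 0.2 mg/mL BSA and 0.4 mg/ml salmon testes DNA. Antibodies against each partner (one per run) detected bound dimers, and fluorescence scans were regression-normalized. Binding z-scores take the random background probes as reference.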

Row | Sequence | PBM binding z-score
1 | AGAATGAGGTTATTAAGATCCGGGAATTGCGGTC | 0.695
2 | ATCTCTAGGTAAGACTCACTTCAGTGAAGAACGC | 0.429
3 | ACTAGCAGGCCAAGGGTCACTCAAGATTAGTCCG | 0.199
4 | TCATATAGGTAAAGGTGAAGGTCGAACGATATGA | 0.00279
5 | TCTCGGAGGACACGACAGGTCAGAGCTCGACATC | 1.04
6 | CCTACTGGGCCATTAGGTCATTGATATCAACGTT | 2.27
7 | GCGACTGGGGCATCAGCAGGTTACCATGACTTAA | 0.00537
8 | ATCGACAGGTCGACGAGGTGAGTATACACCGTTT | 0.428
9 | TAATATAGGTAAACAGGTGAAAGTCCGTAAGTTA | 0.313
10 | CCGACTGGGGCAGAAACGTTACCATACCATCCGG | -0.735
11 | CCTCGGAGGACAGAGGGTCAGAGCTGTCCGCTTT | -0.314
12 | TCTAGCAGGCCAGAGGGCCACTCAAGAGGTACGG | -1.1
13 | CGAACTAGGTCATTGACAGGACAGTGAATAGTAA | 0.802
14 | CGTCCAAGGTCATAGGAGCTCAGTGAAGACAGAT | 2.37
15 | TCTATTACTTGATTAGGGCAACCGAAACAGCGGA | 0.73
16 | ATATGTAGGTTAAGGGTCAGTCAGGTTGGTTCGC | 1.68
17 | AGTCAAAGTTCACTAGGTAACGTGAGATTCAGCT | 0.0345
18 | GCTATTAATTGAAAGGGCAACCGAATGATTCTCG | -0.3
19 | CCTAGCAGGACAATCTGGGTCACTCAAGGCTTGA | 0.761
20 | ACTATTAGTTGAGACGAGGTCAACCGATAGGTTG | 3.82
21 | TCGAGTAGGTGACCAATGGGGCATTCAGCTTTCT | -0.979
22 | CGAACTAGGTCATTGACAGAACAGTGAATAGTAA | 0.922
